Test results: PubChem BioAssay AID463212 (Sanford-Burnham Center for Chemical Genomics, 2010)
About 4,400 (1.3%) of roughly 330,000 compounds were called active.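 The calls were made as follows: active = growth inhibition of the mutant yeast at or above 50%; inactive = the rest.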 This excerpt belongs to a sample that is enriched for actives.

Experiment: growth inhibition of tim23-1 ts yeast – luminescence, uHTS, primary screen (AID 463212);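 also: temperature-sensitive mutant grown at 25 °C; plate controls were DMSO-treated mutant yeast for no effect and medium wells lacking yeast for full effect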
Details: S. cerevisiae tim23-1 growth, BacTiter-Glo luminescence, 24 h; at 20 µM; stronger effect = higher value

| SMILES | inhibition |
| --- | --- |
| CC1=NN(C(=O)c2ccc(Br)cc2)C(O)(c2ccccc2)C1 (centres undefined) | 29.5% (inactive) |
| COC(=O)c1c(NC(=O)c2ccc(S(=O)(=O)N3CCOCC3)cc2)sc2c1CCN(C(C)C)C2 | 8.38% (inactive) |
| O=C1CC(C(F)(F)C(F)(F)C(F)(F)C(F)(F)F)=Nc2ccccc2N1 | 15.9% (inactive) |
| CCSC1(SCC)N=C(N)C2(C#N)C(c3ccccc3)NC(C)=CC12C#N (centres undefined) | 9.77% (inactive) |
| CCOc1ccccc1NC(=O)c1cc(S(=O)(=O)N2CCC3(CC2)OCCO3)ccc1F | 24.5% (inactive) |
| CCOC(=O)C[C@H]1c2ccc(C(F)(F)F)cc2S(=O)(=O)N1c1ccccc1 | 33.9% (inactive) |
| O=C(CCCN1C(=O)CCC1=O)Nc1ccc(Cl)c(C(F)(F)F)c1 | -4.71% (inactive) |
| O=C1NC(c2ccccc2)Oc2ccccc21 (centres undefined) | 22.9% (inactive) |
| Cc1ccc2cc3cc(C(=O)N4CCCCCC4)oc3nc2c1 | 53.8% (active) |
| CCOc1ccc(CC(=O)NCCS(=O)(=O)N2CCN(c3ccccc3)CC2)cc1 | -7.53% (inactive) |
| CC(C)Cn1c(N)c(C(=O)NCc2cccs2)c2nc3ccccc3nc21 | 59.9% (active) |
| CSCC[C@H](NC(=O)N1CCn2c1nc1ccccc12)C(=O)NCc1ccc2c(c1)OCO2 | -0.587% (inactive) |
| COC(=O)c1c(NC(=O)C2CC(C)=C(C)CC2C(=O)O)sc2c1CCCCC2 (centres undefined) | 27.7% (inactive) |
| Cc1cccc(Nc2nc(-c3ccccc3)cs2)n1 | 55.1% (active) |
| CCc1noc(C)c1C(=O)N1CCCC(N2CCN(c3ccc(F)cc3)CC2)C1 (centres undefined) | -9.74% (inactive) |
| Cc1ccccc1NC(=O)COc1cccc2c1CCNC2=O | 12.3% (inactive) |
| COc1ccccc1CCCNC(=O)C1CCC(=O)N(CCN2CCOCC2)C1 (centres undefined) | -0.497% (inactive) |
| Nc1ccccc1SC(C[N+](=O)[O-])c1ccccc1 (centres undefined) | 81.4% (active) |
| COc1cc(C(=O)NCC(c2ccco2)N2CCCC2)ccc1OCc1ccccc1 (centres undefined) | 2.02% (inactive) |
| Cc1cc(NC(=O)c2ccc(F)cc2)ccc1NC(=O)c1ccco1 | 13.5% (inactive) |
| O=C(CNC(=O)c1ccc(Cl)cc1Cl)NCC(=O)Nc1ccccc1N1CCOCC1 | 3.5% (inactive) |
| CC(=NCc1ccc2c(c1)OCO2)C1=C(O)c2ccccc2C1=O | 51.6% (active) |
| COc1ccc(CNC(=O)CCn2cccc2)cc1 | 6.47% (inactive) |
| Oc1ccc2ccccc2c1C=Nc1ccccc1 | 53.2% (active) |
| Cc1csc(NC(=S)Nc2cccc(Cl)c2)n1 | 48.7% (inactive) |

| SMILES | inhibition |
| --- | --- |
| COc1ccc(OCCn2ccnc2C)cc1 | -7.96% (inactive) |
| COc1ccc(CNS(=O)(=O)c2cc3c4c(c2)CCN4C(=O)CC3)cc1 | 9.82% (inactive) |
| O=C(O)CN(Cc1ccco1)S(=O)(=O)c1ccc(F)cc1 | -1.65% (inactive) |
| COc1cc([N+](=O)[O-])ccc1NC(=O)COC(=O)CCOc1ccc(C)cc1 | 73.7% (active) |
| COc1cccc(C2Nc3cccc4cccc(c34)N2)c1 | 57.5% (active) |
| O=C(c1ccccn1)c1ncc(C(F)(F)F)cc1Cl | 3% (inactive) |
| CC1CN(C(=O)c2ccc([N+](=O)[O-])s2)CC(C)O1 (centres undefined) | 13.9% (inactive) |
| Cc1ccccc1NCC(=O)N/N=C\c1ccc([N+](=O)[O-])s1 | 62.7% (active) |
| COC(=O)c1sccc1NC(=O)COc1ccc(Cl)cc1 | 6.02% (inactive) |
| O=C(Nc1ccc(N2CCOCC2)cc1)c1ccc2c(c1)OCO2 | 10.9% (inactive) |
| CN(CC(=O)Nc1ccccc1C(F)(F)F)C(=O)Cc1ccccc1F | 14.9% (inactive) |
| CC(=O)C1=C(O)C(=O)N(c2cccnc2)C1c1ccc([N+](=O)[O-])cc1 (centres undefined) | 4.69% (inactive) |
| CCOc1ccccc1/C=c1\sc2nc(-c3ccco3)nn2c1=O | 52.2% (active) |
| Oc1ccc(C2Nc3cccc4cccc(c34)N2)cc1 | 23.4% (inactive) |
| COc1ccccc1C(C)NC(=O)Cc1ccsc1 (centres undefined) | -5.87% (inactive) |
| Cc1cccc(CC(=O)N2CCN=C2SCc2ccc([N+](=O)[O-])cc2)c1 | -3.28% (inactive) |
| O=C(Oc1cccc(O)c1)C1CCCCC1 | 25.1% (inactive) |
| CC1C(=O)C(C)C(c2ccc(O)cc2)NC1c1ccc(O)cc1 (centres undefined) | 0.501% (inactive) |
| CC(=O)Nc1ccc(S(=O)(=O)NC2(C(F)(F)F)C(=O)NC(C)=C2C#N)cc1 (centres undefined) | 10.8% (inactive) |
| COc1cc(CC(=O)N/N=C/c2ccccc2)c([N+](=O)[O-])cc1OC | 4.64% (inactive) |
| Cc1cc(C)cc(OCC(=O)Nc2cc(NC(=O)COc3cc(C)cc(C)c3)cc(C(=O)O)c2)c1 | 1.96% (inactive) |
| O=C(NC(=S)Nc1ccccc1N1CCCCC1)c1ccc(F)cc1 | 32.5% (inactive) |
| CNC(=O)/C(C#N)=C/c1c(F)cccc1Cl | 75.8% (active) |
| CCSc1sc(CC)cc1C=O | -3.29% (inactive) |
